Measurements from PubChem BioAssay.
Calls of active or inactive are those of the source.

Legend:
[1] = E. coli DRC41 culture turbidity changes, primary screen, E. coli filamentation inducer project, strain DRC41, OD650, 48 h (AID 1152);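 also: E. coli MC1000 strain DRC41 lacking acrAB efflux pump and sulA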; settings: E. coli DRC41 (acrAB sulA), higher = more signal, called active from +8 up or from −8 down
[2] = small-molecule binders of probe aLefty1, primary screen, biochemical, small-molecule microarray, 635/667 nm fluorescence (AID 1153); settings: higher = more signal;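 also: score merges spot fluorescence with signal-to-noise ratio from the scanned slide images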
[3] = PSAC antagonists in infected red cells, primary screen, cell-based, P. falciparum Indochina, OD700, 1 h (AID 1154); settings: P. falciparum Indochina infected RBC osmotic lysis, higher = more signal, called active from +8 up or from −8 down
[4] = PSAC antagonists in infected red cells, primary screen, cell-based, P. falciparum Indochina, OD700, 2 h (AID 1155);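 also: lysis reports solute entry through the parasite surface anion channel PSAC; channel blockers reduce lysis of infected cells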; settings: P. falciparum Indochina infected erythrocytes, osmotic lysis OD700; higher = more signal, called active from +8 up or from −8 down
[5] = osmotic lysis modulators in infected erythrocytes, primary screen, PSAC antagonist project, cell-based, P. falciparum Indochina, OD700, 3 h (AID 1156); settings: higher = more signal, called active from +8 up or from −8 down
[6] = PSAC antagonists in infected red cells, primary screen, cell-based, P. falciparum Indochina, OD700, 18 h (AID 1157); settings: P. falciparum Indochina infected erythrocytes, osmotic lysis OD700, 18 h; higher = more signal, called active from +8 up or from −8 down
[7] = modulators of S6 phosphorylation in cells, primary screen, cell-based, A549, cytoblot, luminescence, serum-stimulated (AID 1158); settings: A549 phospho-S6 cytoblot, 5 h, higher = more signal;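 also: serum-stimulated A549 lung adenocarcinoma cells; signal is phosphorylated S6 detected by cytoblot immunostaining with HRP secondary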
[8] = target: NADPH oxidase 2 (Homo sapiens) (UniProt P04839); test: NOX2-dependent H2O2 signal modulators, primary screen, NOX inhibitor project, cell-based, HEK293-NOX2, PMA-stimulated, Amplex Red fluorescence (AID 1159); settings: 45 min, higher = more signal, called active from +8 up or from −8 down; also: test concentration not given here
[9] = target: NADPH oxidase 4 (Homo sapiens) (UniProt Q9NPH5); test: NOX4-dependent H2O2 signal modulators, primary screen, NOX inhibitor project, cell-based, HEK293-NOX4, tetracycline-induced, Amplex Red fluorescence (AID 1160); settings: 45 min, higher = more signal, called active from +8 up or from −8 down
[10] = target: NADPH oxidase 5 (Homo sapiens) (UniProt Q96PH1); test: NOX5-dependent H2O2 signal modulators, primary screen, NOX inhibitor project, cell-based, HEK293-NOX5, Amplex Red fluorescence (AID 1161); settings: HEK293-NOX5, ionomycin, 45 min, higher = more signal
NADPH oxidase 5 (Homo sapiens), sequence (Q96PH1 whole entry, looked up): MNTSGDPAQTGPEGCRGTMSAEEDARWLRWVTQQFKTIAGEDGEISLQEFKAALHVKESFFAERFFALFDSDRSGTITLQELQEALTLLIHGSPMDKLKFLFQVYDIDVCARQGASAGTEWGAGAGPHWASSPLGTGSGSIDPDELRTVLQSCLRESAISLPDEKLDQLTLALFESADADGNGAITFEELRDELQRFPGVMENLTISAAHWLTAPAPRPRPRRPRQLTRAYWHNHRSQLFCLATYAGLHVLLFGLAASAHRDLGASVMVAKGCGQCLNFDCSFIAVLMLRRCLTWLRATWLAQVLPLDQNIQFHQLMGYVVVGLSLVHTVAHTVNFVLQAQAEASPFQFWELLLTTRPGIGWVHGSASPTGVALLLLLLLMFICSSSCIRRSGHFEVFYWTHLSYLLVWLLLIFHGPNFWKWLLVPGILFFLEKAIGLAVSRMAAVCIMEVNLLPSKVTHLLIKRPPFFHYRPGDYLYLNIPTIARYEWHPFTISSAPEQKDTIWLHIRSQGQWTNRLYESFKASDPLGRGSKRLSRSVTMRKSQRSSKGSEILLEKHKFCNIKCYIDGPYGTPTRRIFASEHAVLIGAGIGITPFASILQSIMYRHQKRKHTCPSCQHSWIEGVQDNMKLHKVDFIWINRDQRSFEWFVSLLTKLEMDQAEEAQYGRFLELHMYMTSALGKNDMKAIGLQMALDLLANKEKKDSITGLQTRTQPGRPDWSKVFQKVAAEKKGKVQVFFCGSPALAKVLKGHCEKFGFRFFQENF

NADPH oxidase 2 (Homo sapiens), sequence (P04839 whole entry, looked up): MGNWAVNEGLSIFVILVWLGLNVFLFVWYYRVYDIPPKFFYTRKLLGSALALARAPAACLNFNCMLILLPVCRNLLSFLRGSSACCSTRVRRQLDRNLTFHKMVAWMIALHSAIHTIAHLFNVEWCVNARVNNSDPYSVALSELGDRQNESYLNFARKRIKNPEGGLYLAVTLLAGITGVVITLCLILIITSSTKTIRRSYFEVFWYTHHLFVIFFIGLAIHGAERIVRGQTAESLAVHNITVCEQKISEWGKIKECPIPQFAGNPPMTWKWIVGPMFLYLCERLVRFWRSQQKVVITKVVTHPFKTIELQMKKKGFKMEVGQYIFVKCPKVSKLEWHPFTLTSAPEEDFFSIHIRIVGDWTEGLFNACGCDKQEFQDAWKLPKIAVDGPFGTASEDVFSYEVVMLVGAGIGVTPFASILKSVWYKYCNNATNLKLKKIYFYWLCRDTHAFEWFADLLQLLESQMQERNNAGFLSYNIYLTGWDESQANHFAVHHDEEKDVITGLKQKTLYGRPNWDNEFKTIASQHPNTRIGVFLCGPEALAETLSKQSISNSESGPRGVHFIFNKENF
NADPH oxidase 4 (Homo sapiens), sequence (Q9NPH5 whole entry, looked up): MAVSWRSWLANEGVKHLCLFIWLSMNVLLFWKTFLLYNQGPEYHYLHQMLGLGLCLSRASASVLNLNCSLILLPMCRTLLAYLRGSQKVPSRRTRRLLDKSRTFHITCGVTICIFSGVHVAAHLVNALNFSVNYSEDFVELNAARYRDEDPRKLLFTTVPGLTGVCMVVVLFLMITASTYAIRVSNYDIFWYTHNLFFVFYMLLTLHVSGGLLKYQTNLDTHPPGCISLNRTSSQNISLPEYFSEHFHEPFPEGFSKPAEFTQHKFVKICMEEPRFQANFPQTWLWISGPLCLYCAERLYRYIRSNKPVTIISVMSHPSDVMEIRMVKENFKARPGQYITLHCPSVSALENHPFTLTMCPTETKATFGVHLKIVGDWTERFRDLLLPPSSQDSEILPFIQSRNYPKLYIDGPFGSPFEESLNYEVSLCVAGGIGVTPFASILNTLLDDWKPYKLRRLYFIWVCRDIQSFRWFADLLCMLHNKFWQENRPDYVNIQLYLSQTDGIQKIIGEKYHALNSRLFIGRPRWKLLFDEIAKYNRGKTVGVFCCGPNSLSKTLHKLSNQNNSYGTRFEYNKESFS

C=CC[C@@H](OC(=O)Nc1ccc(OC)cc1)c1ccc(O)c2ccccc12
z-score [1]: 0.122 (inactive)
composite z-score [2]: -0.0615
z-score [3]: 3.63 (inactive)
z-score [4]: 0.661 (inactive)
z-score [5]: -0.335 (inactive)
z-score [6]: 0.279 (inactive)
z-score [7]: 0.229
z-score [8]: -6.06 (inactive)
z-score [9]: -1.69 (inactive)
z-score [10]: -0.308

CS(=O)(=O)CCOC(=O)C1=CC(CCCO)=CC(c2cccs2)N(Cc2cc3c(cc2Br)OCO3)C=C1C(=O)OCCS(C)(=O)=O (stereo not given)
z-score [1]: 0.702 (inactive)
composite z-score [2]: -0.0767
z-score [3]: 5.62 (inactive)
z-score [4]: 0.944 (inactive)
z-score [5]: 1.85 (inactive)
z-score [6]: 0.479 (inactive)
z-score [7]: 0.252
z-score [8]: -2.11 (inactive)
z-score [9]: -1.1 (inactive)
z-score [10]: -1.41

C=C[C@@H](COC(C)=O)N(Cc1ccccc1[N+](=O)[O-])S(=O)(=O)c1ccc(Br)cc1
z-score [1]: 1.43 (inactive)
composite z-score [2]: -0.339
z-score [3]: 2.44 (inactive)
z-score [4]: -0.407 (inactive)
z-score [5]: -0.885 (inactive)
z-score [6]: -0.709 (inactive)
z-score [7]: 3.16
z-score [8]: -4.3 (inactive)
z-score [9]: -0.628 (inactive)
z-score [10]: -1.98

O=C1OCCC=C[C@H]2OC34C=CCN(Cc5ccccc5)C(=O)[C@H]3N(CCCCCCO)C(=O)[C@@H]4C12 (stereo not given in full)
z-score [1]: 1.12 (inactive)
composite z-score [2]: -0.0831
z-score [3]: 0.944 (inactive)
z-score [4]: 0.396 (inactive)
z-score [5]: 0.884 (inactive)
z-score [6]: 0.43 (inactive)
z-score [7]: 1.2
z-score [8]: 1.11 (inactive)
z-score [9]: 0.0473 (inactive)
z-score [10]: 1.97

CCOC(=O)C[C@H]1[C@H](OC(=O)c2ccccc2-c2ccccc2)[C@@H](NC(=O)Cc2ccc(OC)cc2)c2cc(OCCCO)ccc2N1C(=O)c1ccccc1
z-score [1]: -1.14 (inactive)
composite z-score [2]: -0.0877
z-score [3]: 1.57 (inactive)
z-score [4]: 0.316 (inactive)
z-score [5]: 0.432 (inactive)
z-score [6]: 0.208 (inactive)
z-score [7]: -0.127
z-score [8]: 1.02 (inactive)
z-score [9]: 1.15 (inactive)
z-score [10]: -0.26

C=C[C@H](C)[C@@H](O)c1ccc(O)c2ccccc12
z-score [1]: 0.048 (inactive)
composite z-score [2]: 0.169
z-score [3]: 1.01 (inactive)
z-score [4]: 1.05 (inactive)
z-score [5]: 0.0353 (inactive)
z-score [6]: 1.02 (inactive)
z-score [7]: -0.157
z-score [8]: -5.28 (inactive)
z-score [9]: -1.05 (inactive)
z-score [10]: 1.33

CCOC(=O)[C@H]1C/C=C/C[C@H](C(=O)OCC)C(=O)O[C@H]2[C@@H](OC)O[C@H](CO)[C@@H](OC(=O)Nc3ccc4c(c3)OCO4)[C@@H]2OC1=O
z-score [1]: 1.2 (inactive)
composite z-score [2]: -0.0727
z-score [3]: 4.49 (inactive)
z-score [4]: 1.81 (inactive)
z-score [5]: -0.564 (inactive)
z-score [6]: 1.73 (inactive)
z-score [7]: 0.483
z-score [8]: -1.09 (inactive)
z-score [9]: -0.854 (inactive)
z-score [10]: -0.02

COC(=O)C1=CC(CCCO)=CC(C2CC2)N(Cc2sc3ccccc3c2Cl)C=C1C(=O)OC (stereo not given)
z-score [1]: -0.899 (inactive)
composite z-score [2]: 0.335
z-score [3]: 10.6 (active)
z-score [4]: 2.09 (inactive)
z-score [5]: 0.901 (inactive)
z-score [6]: 1.23 (inactive)
z-score [7]: -0.18
z-score [8]: -0.986 (inactive)
z-score [9]: -1.76 (inactive)
z-score [10]: 0.19

COCCOC(=O)N1C(=O)[C@@]2(c3ccccc31)[C@H](c1ccc(O)cc1)N1[C@H](c3ccccc3)[C@H](c3ccccc3)OC(=O)[C@H]1[C@@H]2C(=O)N1CCc2cc(OC)c(OC)cc2C1
z-score [1]: 0.682 (inactive)
composite z-score [2]: -0.181
z-score [3]: 0.428 (inactive)
z-score [4]: -0.261 (inactive)
z-score [5]: 0.0172 (inactive)
z-score [6]: -1 (inactive)
z-score [7]: 1.55
z-score [8]: 0.343 (inactive)
z-score [9]: 0.594 (inactive)
z-score [10]: 1.95

CCCCCN1CC=CC23O[C@@H]4/C=C\CCC(C)OC(=O)C4[C@H]2C(=O)N(CCCCCO)[C@@H]3C1=O (stereo not given in full)
z-score [1]: 2.65 (inactive)
composite z-score [2]: -0.493
z-score [3]: 0.42 (inactive)
z-score [4]: -0.524 (inactive)
z-score [5]: -0.935 (inactive)
z-score [6]: -0.875 (inactive)
z-score [7]: 0.832
z-score [8]: 1.03 (inactive)
z-score [9]: -0.177 (inactive)
z-score [10]: 1.45

CN(C)CCCCCCNC(=O)[C@H]1C[C@H]2C(=O)N[C@@H](CCCCN)C(=O)N2[C@H]1c1ccc(O)cc1
z-score [1]: -0.261 (inactive)
composite z-score [2]: 2.82
z-score [3]: -0.294 (inactive)
z-score [4]: 0.155 (inactive)
z-score [5]: -0.844 (inactive)
z-score [6]: 0.303 (inactive)
z-score [7]: 0.169
z-score [8]: 0.418 (inactive)
z-score [9]: -0.145 (inactive)
z-score [10]: 0.887

COCCOC(=O)N1C(=O)[C@@]2(c3cc(C#CCNC(N)=O)ccc31)[C@H](C(=O)N1CCc3cc(OC)c(OC)cc3C1)[C@H]1C(=O)O[C@H](c3ccccc3)[C@H](c3ccccc3)N1[C@@H]2c1ccc(OCCO)cc1
z-score [1]: 1.3 (inactive)
composite z-score [2]: -0.361
z-score [3]: 3.93 (inactive)
z-score [4]: 1.37 (inactive)
z-score [5]: 0.695 (inactive)
z-score [6]: 0.778 (inactive)
z-score [7]: 0.412
z-score [8]: 0.825 (inactive)
z-score [9]: 0.869 (inactive)
z-score [10]: -0.0832

COC(=O)c1ccc(C(O)C2C=CC3C(=O)N(C)C(=O)C3N2NC(=O)OC(C)(C)C)o1 (stereo not given)
z-score [1]: -1.31 (inactive)
composite z-score [2]: 0.0622
z-score [3]: 0.146 (inactive)
z-score [4]: 0.52 (inactive)
z-score [5]: -0.46 (inactive)
z-score [6]: 0.533 (inactive)
z-score [7]: -0.785
z-score [8]: -0.786 (inactive)
z-score [9]: -0.929 (inactive)
z-score [10]: 0.396

CN(C)C(=O)[C@@]1(CCC(=O)OC(C)(C)C)N=C(c2ccc(OCCCO)cc2)O[C@H]1c1ccccc1
z-score [1]: -0.249 (inactive)
composite z-score [2]: 0.986
z-score [3]: 15.9 (active)
z-score [4]: 1 (inactive)
z-score [5]: 1.34 (inactive)
z-score [6]: -0.976 (inactive)
z-score [7]: 0.837
z-score [8]: -2.81 (inactive)
z-score [9]: -0.618 (inactive)
z-score [10]: -0.698

COCCOC(=O)N1C(=O)[C@@]2(c3cc(C#CCNC(N)=O)ccc31)[C@H](C(=O)N1CCN(c3ncccn3)CC1)[C@H]1C(=O)O[C@H](c3ccccc3)[C@H](c3ccccc3)N1[C@@H]2c1ccccc1OCCO
z-score [1]: 1.07 (inactive)
composite z-score [2]: 0.248
z-score [3]: 2.72 (inactive)
z-score [4]: 1.32 (inactive)
z-score [5]: 0.749 (inactive)
z-score [6]: 0.883 (inactive)
z-score [7]: 0.915
z-score [8]: 1.99 (inactive)
z-score [9]: 0.756 (inactive)
z-score [10]: -1.08

CC(C)c1ccc(NN2C(C(O)c3c(F)cccc3Cl)C=CC3C(=O)N(c4ccccc4)C(=O)C32)cc1 (stereo not given)
z-score [1]: -2.03 (inactive)
composite z-score [2]: 1.22
z-score [3]: 2.86 (inactive)
z-score [4]: 1.18 (inactive)
z-score [5]: 1.12 (inactive)
z-score [6]: 1.02 (inactive)
z-score [7]: -1.02
z-score [8]: -1.38 (inactive)
z-score [9]: -5.38 (inactive)
z-score [10]: -4.14

C=CCOC(=O)[C@H]1[C@@H]2C(=O)O[C@@H](c3ccccc3)[C@@H](c3ccccc3)N2[C@@H](c2ccc(OCCOC(=O)[C@@H]3C[C@@H]4C(=O)NCC(=O)N4[C@@H]3c3ccc(O)cc3)cc2)[C@]12C(=O)Nc1ccccc12
z-score [1]: 2.47 (inactive)
composite z-score [2]: 0.3
z-score [3]: 1.77 (inactive)
z-score [4]: -0.0123 (inactive)
z-score [5]: 0.708 (inactive)
z-score [6]: -0.513 (inactive)
z-score [7]: 1.14
z-score [8]: 2.07 (inactive)
z-score [9]: 1.31 (inactive)
z-score [10]: 1.1

CCC[C@@H]1C=C(C(=O)O)[C@H](c2ccc(C)cc2)N1S(=O)(=O)c1ccc(C)cc1
z-score [1]: -0.75 (inactive)
composite z-score [2]: 0.114
z-score [3]: 0.0822 (inactive)
z-score [4]: 0.932 (inactive)
z-score [5]: -0.246 (inactive)
z-score [6]: 1.03 (inactive)
z-score [7]: -0.476
z-score [8]: 0.769 (inactive)
z-score [9]: -0.741 (inactive)
z-score [10]: 0.101

COC(=O)[C@@]1(Cc2ccccc2)[C@H]2c3cc(C(=O)N4CCCC4)n(C)c3C[C@H]2CN1C(=O)c1ccccc1
z-score [1]: -0.308 (inactive)
composite z-score [2]: 0.321
z-score [3]: 1.54 (inactive)
z-score [4]: -0.0273 (inactive)
z-score [5]: 0.835 (inactive)
z-score [6]: 0.396 (inactive)
z-score [7]: -0.0948
z-score [8]: -0.153 (inactive)
z-score [9]: -0.653 (inactive)
z-score [10]: -1.45

CN(C)CCCCNC(=O)[C@H]1C[C@H]2C(=O)N[C@@H](Cc3ccccc3)C(=O)N2[C@H]1c1ccc(O)cc1
z-score [1]: 1.22 (inactive)
composite z-score [2]: 0.0161
z-score [3]: -0.0717 (inactive)
z-score [4]: -0.63 (inactive)
z-score [5]: 0.347 (inactive)
z-score [6]: -0.512 (inactive)
z-score [7]: 0.403
z-score [8]: -1.35 (inactive)
z-score [9]: -1.66 (inactive)
z-score [10]: -3.92

CC(C)=CCCC(C)=CC(O)C1C=CC2C(=O)N(c3ccccc3)C(=O)C2N1Nc1ccccc1 (stereo not given)
z-score [1]: -1.8 (inactive)
composite z-score [2]: 0.805
z-score [3]: 1.37 (inactive)
z-score [4]: 1.4 (inactive)
z-score [5]: 1.09 (inactive)
z-score [6]: 1.27 (inactive)
z-score [7]: -1.29
z-score [8]: -1.26 (inactive)
z-score [9]: -4.03 (inactive)
z-score [10]: -2.54

CCOC(=O)C[C@H]1[C@H](OC(=O)c2ccc(-c3ccccc3)cc2)[C@@H](NC(=O)Cc2ccc(OC)cc2)c2cc(OCCCO)ccc2N1C(=O)c1ccc2ccccc2n1
z-score [1]: -0.667 (inactive)
composite z-score [2]: -0.231
z-score [3]: 2.63 (inactive)
z-score [4]: 0.393 (inactive)
z-score [5]: -0.619 (inactive)
z-score [6]: 0.653 (inactive)
z-score [7]: 1.3
z-score [8]: 0.377 (inactive)
z-score [9]: 1.29 (inactive)
z-score [10]: 1.73
